Data taken from PubChem BioAssay AID651629 (Sanford-Burnham Center for Chemical Genomics, 2012).
The list shows a part of the results. Activity calls are given as the source filed them.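 How the source made its calls: active means mean inhibition across replicates of 40% or more; inactive means mean inhibition below 40%.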

Experiment: TAG lipid buildup inhibition in H9c2 – cell-based, single concentration, Nile Red fluorescence, confirmation (AID 651629);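 further: plate controls were DMSO only wells for no effect and Triacsin C treated wells for full effect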
Settings: H9c2 lipid accumulation, at 12.5 µM, stronger effect = higher value, cells loaded with 200 µM oleic acid

| Compound | inhibition |
| --- | --- |
| C=CCn1c(SCc2c(C)noc2C)nc2sc3c(c2c1=O)CCC(C)C3 (stereo not given) | 49.4% (active) |
| O=C(CSc1nc2ccc(Nc3nc(N4CCOCC4)nc(N4CCOCC4)n3)cc2s1)NCc1ccco1 | 65.5% (active) |
| COc1cc(/C=C2\Oc3ccc(C#Cc4ccc(O)cc4)cc3C2=O)cc(OC)c1 | 103% (active) |
| Cc1ccccc1OCC(=O)Nc1ccc(N2CCN(C(=O)C(C)C)CC2)c(Cl)c1 | 7.1% (inactive) |
| CN(C)CCNC(=O)c1cccc(-c2cnc3c(NC=O)cc(-c4cccc(C(F)(F)F)c4)cn23)c1 | 50.4% (active) |
| COc1ccc(/C=C2/CCCc3ccccc3C2=O)cc1 | 54.5% (active) |
| COc1ccc(-c2cc(NC=O)c3ncc(-c4cc(OC)c(OC)c(OC)c4)n3c2)c(OC)c1 | 79.3% (active) |
| COC(=O)c1ccc(-c2c(-c3ccccc3)ncc3cc(OC)c(OC)cc23)cc1 | 13.2% (inactive) |
| O=C(Nc1ccccc1)Oc1cccc2cccnc12 | -3.58% (inactive) |
| C/C(=N\Nc1ccc(Cl)nn1)c1ccccc1O | 66.4% (active) |
| Cc1onc(NC(=O)c2ccc([N+](=O)[O-])o2)c1Br | 46% (active) |
| Cc1ccc(Sc2cc(N3CCOCC3)nc(-c3ccccc3)n2)cc1 | 62.5% (active) |
| O=C(Nc1ccc(-c2csc(Nc3cccc(C(F)(F)F)c3)n2)cc1)c1cccc(C(F)(F)F)c1 | 66% (active) |
| CC(=O)c1ccc(Oc2cc(C)nc(-n3nc(C)cc3C)n2)cc1 | 63.2% (active) |
| C=CCC[C@@H](Cc1ccc(F)cc1)C(=O)OC[C@H](Cc1c[nH]c2ccccc12)NC(=O)[C@@H](CC=C)CC(=O)N(CCO)Cc1ccccc1 | 80% (active) |
| CC1(c2ccccc2)CC(C)(C)N(C(=O)c2cc([N+](=O)[O-])cc([N+](=O)[O-])c2)c2ccccc21 (stereo not given) | 62.2% (active) |
| COC(=O)Nc1nc2ccc(Sc3ccccc3)cc2[nH]1 | 66.1% (active) |
| O=C(Cc1cccc2ccccc12)Nc1ccc2oc(-c3ccccc3)nc2c1 | 25.7% (inactive) |
| CC(C)C(=O)N1CCC2(CC1)Oc1ccc(F)cc1C(=O)C21CC(c2ccccc2)=NO1 (stereo not given) | -2.17% (inactive) |
| COc1ccc(CC(=O)Nc2ccc(-c3nnc(-c4ccc(C)cc4)o3)cc2)cc1 | 57.6% (active) |
| CC(=O)c1cccc(-c2ccc(CN3C(CC(C)C)C(=O)N(Cc4cn(CC5CCCCC5)nn4)CCS3(=O)=O)cc2)c1 (stereo not given) | 47% (active) |
| CCCOC(=O)c1[nH]c2c(c1C)C(=O)CC(c1cccs1)C2 (stereo not given) | 35.2% (inactive) |
| COc1ccc2sc(-c3ccc(S(C)(=O)=O)cc3)c(C#Cc3cncn3C)c2c1 | 74.2% (active) |
| C=CCNC(=S)N/N=C/c1ccc(C)s1 | 24.3% (inactive) |
| COc1ccc(S(=O)(=O)N2CCc3ccccc32)cc1C(=O)Nc1cc(S(C)(=O)=O)ccc1Cl | 16.4% (inactive) |
